# Screening results as filed in PubChem.
# Sfp PPTase inh: inhibitors of Bacillus subtilis Sfp phosphopantetheinyl transferase | Biochemical Sfp PPTase activity, qHTS | Potency, µM, actives largely listed as inhibitors | hit rate 3.5% among 310,000 | AID 1490;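 note: the enzyme is Sfp with the accession as filed and its product quenches rhodamine fluorescence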
#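 Fluorescence-quenching assay: 15 nM Sfp-PPTase preincubated 15 min at room temperature with compound, then 5 uM rhodamine-CoA and 12.5 uM BHQ-2-labelled YbbR peptide added. Fluorescence (ex 525/em 598 nm) read at start and after 30 min; difference gives rate.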
# PLK1 PBD inh: PLK1 (human) polo-box domain binding inhibition; AID 720504; Potency, µM, usual class: inhibitors; hit rate 2.8% among 360,000; Plk1 PBD binding of FITC phosphopeptide, fluorescence polarization; note: series mostly up to about 57 µM; nearly all actives have a fitted effect of over 65% in size
# Target sequence (P53350 whole entry, looked up, the tested form may be a part): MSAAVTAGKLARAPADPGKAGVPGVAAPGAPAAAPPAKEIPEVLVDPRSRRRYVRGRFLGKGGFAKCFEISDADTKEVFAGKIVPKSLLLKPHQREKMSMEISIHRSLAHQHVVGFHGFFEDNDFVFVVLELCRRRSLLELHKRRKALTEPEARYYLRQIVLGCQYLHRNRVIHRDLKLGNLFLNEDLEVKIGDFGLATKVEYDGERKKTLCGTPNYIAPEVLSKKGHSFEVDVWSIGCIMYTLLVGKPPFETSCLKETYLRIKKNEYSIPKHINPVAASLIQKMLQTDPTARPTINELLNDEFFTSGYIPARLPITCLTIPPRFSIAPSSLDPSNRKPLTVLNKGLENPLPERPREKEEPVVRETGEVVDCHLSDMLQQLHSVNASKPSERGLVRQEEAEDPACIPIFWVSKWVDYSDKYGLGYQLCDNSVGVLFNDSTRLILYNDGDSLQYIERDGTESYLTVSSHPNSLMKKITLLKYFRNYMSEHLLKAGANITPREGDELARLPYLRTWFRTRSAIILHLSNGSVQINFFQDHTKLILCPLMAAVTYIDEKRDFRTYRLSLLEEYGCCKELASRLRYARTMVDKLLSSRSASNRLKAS
# BAZ2B inh: BAZ2B (human) inhibition; Q9UIF8; AlphaScreen BAZ2B-H3K14Ac peptide displacement; Potency, µM (series often up to 114 µM), usual class: inhibitors; hit rate 4.4% among 360,000; note: nearly all actives have a fitted effect of over 60% in size
#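 AlphaScreen displacement of biotin-H3(5-23)K14Ac peptide (50 nM final) from BAZ2B (50 nM final) in PBS pH 7.4, 0.01% Tween-20; complex preformed 30 min RT, then compounds (top 110 uM) 30 min RT, beads 20 min dark.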
# G9a inh: inhibitors of human histone lysine methyltransferase G9a. Q96KQ7. G9a H3K9 monomethylation, AlphaScreen, 2 h. Potency, µM (top dose mostly 102 µM), usual class: inhibitors. hit rate 8.8% among 350,000; note: nearly all actives have a fitted effect of over 75% in size
#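 G9a (20 nM) was preincubated 15 min with compound, then reacted 2 h at room temperature with 500 nM biotin-H3K9 peptide and 20 µM SAM. Monomethyl-H3K9 detected by AlphaScreen using anti-H3K9me1 antibody.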
# HP1b binding inh: HP1-beta chromodomain-methylated histone interaction inhibition. Potency, µM (titrated, usually from 114 µM), most hits filed as inhibitors. AlphaScreen HP1-beta / biotin-H3K9me3 peptide binding. P83916. hit rate 0.56% among 390,000; note: nearly all actives have a fitted effect of over 70% in size
#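 Compound inhibition of the preformed complex between 50 nM HP1-beta and 50 nM biotinylated H3K9me3 peptide was read by AlphaScreen. Buffer was PBS pH 7.4 with 0.01% Tween-20. Incubations ran 30 min at room temperature, with 10 ug/mL donor/acceptor beads.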
# JMJD2A Tudor inh: blocks the human JMJD2A Tudor domain. O75164. hit rate 4.4% among 390,000. Potency, µM (doses to about 114 µM), hits mostly inhibitors. AlphaScreen JMJD2A-Tudor / H3K4me3 peptide binding. AID 504339; note: nearly all actives have a fitted effect of over 50% in size
# Numbers stand for hits; 0 = inactive; ? = inconclusive; - = no result shown; [ ] = another dose, or the depositor's remark. The list is not random: actives were taken first. Their share in the collection is about 12%. Calls come from the whole dose curve; as a rule, active = well fitted curve in the direction sought with a large enough effect; inconclusive = small, poorly fitted or top-dose-only effect, or another doubt; inactive = no such curve, though single readings can be large; an effect the other way counts as inactive or inconclusive.
SMILES,Sfp PPTase inh,PLK1 PBD inh,BAZ2B inh,G9a inh,HP1b binding inh,JMJD2A Tudor inh
COc1ccc(C2Nc3ccccc3C(=O)N2Cc2ccncc2)cc1COc1ccc(NC(C)=O)cc1 (stereo unspecified),-,-,-,-,-,79µM
CCOC(=O)Cn1c(=O)n(C2CCCCC2)c2nc(-c3ccccc3Cl)nc(C(N)=O)c21,-,-,0,0,0,0
COc1cc2ccccc2cc1C(=O)N(CCN(C)C)c1nc2c(C)cccc2s1,?,0,?,13µM,0,?
Cc1ccc(-n2nc3c(=O)n(CCCC(=O)NCc4ccccc4Cl)nc(C)c3c2C)cc1,0,0,0,0,0,0
CCOc1cc(Br)cc(C2NC(=O)c3c(sc4c3CCN(C)C4)N2)c1O (stereo unspecified),-,-,0,?,0,0
COc1cccc(/C=N/NC(=S)Nc2cccc(S(=O)(=O)N(C)C)c2)c1,10µM,8.4µM,?,8.9µM,?,?
CCN=C1S/C(=C/c2ccc(-c3ccc(Cl)cc3C(=O)O)o2)C(=O)N1CC,0,?,?,45µM,0,0
NC(=O)N1CCC2(CC1)NC(=O)N(c1ccccc1)N2,0,0,0,7.9µM,0,0
CCOc1cc(/C=C(\C#N)C(N)=O)ccc1OCc1c(C)no[n+]1[O-],0,0,0,0,0,0
CC(C)COc1cccc(C(=O)NC(=S)NCc2cccnc2)c1,0,0,0,44.7µM,0,?
C=C(C)C(=O)N1CCN(C(=O)C(=C)C)c2ccccc21,-,0,-,-,0,0
CCOC(=O)c1cc2c(ccn2C)n1CC(=O)N1CCCC(C)C1 (stereo unspecified),0,0,?,0,0,0
CCCCC/C=C\C/C=C\C/C=C\C/C=C\CCCC(=O)C(F)(F)F,28µM,-,-,0,-,-
O=C1c2ccccc2[C@@H]2C[C@@H](O)[C@H](Nc3ccccc3-c3ccccc3)CCN12,-,0,-,-,0,0
Fc1ccccc1OCCn1c(=S)[nH]c2ccccc21,0,?,0,7.1µM,0,?
COc1ccc2cc(C(=O)N3CCN(c4ccc(F)cc4)CC3)[nH]c2c1,0,0,0,50µM,0,0
COC(=O)CCCC(=O)N1CCCC(CNS(=O)(=O)c2ccc(OC)cc2)C1 (stereo unspecified),0,0,0,0,0,0
CSc1nc(C)c(C(=O)C[n+]2ccccc2)cc1C#N,0,0,0.79µM,-,0,0
CN(C)CCN(C(=O)CCS(=O)(=O)c1ccccc1)c1nc2cc3c(cc2s1)OCO3,0,0,0,-,0,?
COc1ccccc1-n1cc(-c2ccc(Br)cc2)[nH]c1=S,0,0,0,0,0,?
CC(C)C1CC(CCNCc2ccc(N(C)C)cc2)(c2ccccc2)CCO1 (stereo unspecified),0,0,25µM,35µM,?,32µM
CN1CCC(OC(=O)COc2ccc(Br)cc2)CC1,0,0,0,44.7µM,0,0
O=C1c2ccccc2NC(c2ccc([N+](=O)[O-])cc2)N1O (stereo unspecified),0,0,0,56.2µM,0,0
CCc1ccc(O)c(N=Cc2cccc(C)c2O)c1,0,0,0,2.5µM,0,?
O=c1[nH]c(=S)[nH]cc1S(=O)(=O)c1cccc(Cl)c1,0,0,0,40µM,0,0
SMILES,Sfp PPTase inh,PLK1 PBD inh,BAZ2B inh,G9a inh,HP1b binding inh,JMJD2A Tudor inh
CC1(C)CCCC2(C)C3C(O)CC2(C)C(O)C31 (stereo unspecified),0,-,-,-,-,-
COCCn1c(SCC(=O)c2ccc(F)cc2)nnc1C(C)C,56µM,?,0,?,0,45µM
COc1ccc(C)cc1NS(=O)(=O)c1c(C(=O)N2CCCCCC2)c(C)n(C)c1C,-,-,?,0,0,0
COc1ccc(OC)c(NCc2cccn2-c2nnc(N3CCC(C)CC3)s2)c1,-,-,0,7.94µM,?,?
COC(=O)c1cccnc1NC(=S)NC1CCCCC1,0,0,0,14.1µM,0,0
Cc1ccc(S(=O)(=O)N2CCCC(C)C2)cc1 (stereo unspecified),0,0,0,0,0,0
CC(C)=CCC/C(C)=C/C=C/C(C)=C/C=C/C(C)=C/C=C/C=C(C)/C=C/C=C(C)/C=C/C=C(\C)CCC=C(C)C,?,-,-,20µM,-,-
c1nc(NC2CC2)c2cc(-c3ccoc3)ccc2n1,?,-,-,0[0.501 µM],-,-
O=C(Cn1cc(S(=O)(=O)Cc2cccc([N+](=O)[O-])c2)c2ccccc21)N1CCOCC1,0,0,0,?,0,0
O=C(c1ccccc1)c1c(O)cc(-c2ccccc2)oc1=O,0,0,56µM,?,?,?
CNC(=O)N(O)C1N(/N=C/c2ccccc2O)C(=S)SC1(C)C (stereo unspecified),44.7µM,0,0,-,0,0
COc1cc(NC(=O)c2cc([N+](=O)[O-])ccc2N2CCOCC2)ccc1NC(=O)c1ccco1,0,0,71µM,-,0,0
O=C1CCC(C(=O)OCC(=O)N2N=C3/C(=C/c4ccccc4)CCCC3C2c2ccccc2)N1 (stereo unspecified),0,0,?,56.2µM,0,?
CCOc1ccc2c(c1)sc1nc(=O)n(-c3ccc(Cl)c(Cl)c3)c(=O)n12,-,-,0,0,0,0
CC(=O)Nc1sc2c(c1C#N)CCCCC2,0,0,0,0,0,0
COc1ccccc1CN1CCNC(=O)C1=O,-,-,0,0[12.7 µM],0,0
Cc1ccc(CNC(=O)Cn2cc(C(=O)c3ccc(Cl)cc3)c(=O)c3ccc(C)nc32)cc1,-,-,0,0,0,0
Cc1ccccc1CN1CCN(C(=O)c2cc(-c3ccncc3)nc3ccccc23)CC1,?,0,?,35.5µM,0,?
Cc1ccc(-c2nc(-c3cc4cccc(OCc5cccc(F)c5)c4oc3=O)no2)cc1,-,-,0,0,0,0
O=C(Nc1ccccc1)N(CCCN1CCOCC1)Cc1cccs1,0,0,0,0,0,0
Cc1cc(NC(=O)c2ccc(NC(=O)CCS(=O)(=O)c3cccs3)cc2)ccc1Br,-,-,0,0,0,0
CCCCC(=O)N(C)c1c(CC)nc2c(OCC(=O)N3CCOCC3)cccn12,-,0,-,-,-,-
Cc1ccc(-c2nc(SCC(N)=O)c(C#N)c3c2CCCC3)cc1,0,0,0,0,0,0
O=c1[nH]c(-c2ccccc2)c(-c2ccccc2)o1,0,0,0,44.7µM,0,0
COc1cc([C@@H]2c3cc4c(cc3[C@@H](OC3OC5COC(C)OC5C(O)C3O)[C@H]3COC(=O)[C@H]23)OCO4)cc(OC)c1O (stereo partly specified),0,-,-,?,-,-
COc1ccc(CCNC(=O)Cc2ccc(NS(=O)(=O)c3ccc(F)cc3)cc2)cc1OC,-,0,0,0,0,0
Cc1ccccc1C(=O)c1c[nH]c(C(=O)NCc2cccs2)c1,0,27µM,?,0[12.7 µM],0,0[11.4 µM]
COc1ccc(C(CCN2CCOCC2)c2c(OC)cc(OC)c3ccc(=O)oc23)cc1 (stereo unspecified),-,0,-,-,0,0
CCC(=O)N1CCCc2cc(S(=O)(=O)N3CCC(C(=O)NCc4ccc(F)cc4)CC3)ccc21,-,-,0,0,0,56.2µM
COCCNC(=S)N1CCN(c2nc(-c3ccc(F)cc3)cs2)CC1,0,0,?,50µM,0,0
